The source of these data is PubChem BioAssay (EPA / NIEHS).

The nature of experiment [1]: BSK_4H_Eotaxin3: BioMAP Diversity Plus: 4H Assay for Eotaxin 3 Biomarker Activity (AID 2283000).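 Note: CCL26 protein level quantified by ELISA in parallel with SRB cytotoxicity check.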 Conditions: primary human endothelial cells (HUVEC); actives raise or lower the signal. The essentials: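 Human umbilical vein endothelial cells (BSK_4H system) dosed with test chemical; Eotaxin-3 (CCL26) measured by ELISA 24 h after dosing. Bidirectional curve fitting relative to DMSO negative control as baseline.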

Read-out in experiment [2]: Intercellular Adhesion Molecule 1 (ICAM1), ICAM1 (gene 3383)
As to the kind of experiment: BSK_3C_ICAM1: BioMAP Diversity Plus: 3C Assay for Intercellular Adhesion Molecule 1 (ICAM1) Biomarker Activity (AID 2283003). Conditions: primary human endothelial cells (HUVEC); actives raise or lower the signal. The essentials: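 Using DMSO as baseline, bidirectional curve fitting was applied to ICAM-1 ELISA signals from HUVEC in the 3C system, measured 24 h after compound addition.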

The nature of experiment [3]: BSK_3C_Proliferation: Cell Proliferation Assessment in the BioMAP Diversity Plus: 3C Assay (AID 2283006).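 For AC50: potency may reflect either rise or fall in cell number versus DMSO.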 Conditions: primary human endothelial cells (HUVEC). The essentials: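 Measured here: sulforhodamine B (0.1%) staining of TCA-fixed sub-confluent umbilical vein endothelial cultures 48 h post-dosing, absorbance 560 nm. DMSO served as negative control and baseline; both signal gain and loss were modelled.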

Experiment [4] has as its target Peroxisome proliferator-activated receptor gamma (Homo sapiens) (UniProt P37231). The experiment is described as follows: ATG_PPARg_TRANS: Attagene TRANS-FACTORIAL HepG2 Assay for human Peroxisome Proliferator-activated Receptor-gamma (PPARg) (AID 2283007; active = hit-call score of the fitted dose curve at least 0.9, where 1 is the maximum). The essentials:
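Multiplexed reporter transcription units in HepG2, 24 h dosing, reporter transcripts quantified by fluorescent RT-PCR and capillary electrophoresis. Increase over DMSO scored.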

Experiment [5] has as its target Retinoic acid receptor RXR-alpha (Homo sapiens) (UniProt P19793). As to the kind of experiment: ATG_RXRa_TRANS: Attagene TRANS-FACTORIAL HepG2 Assay for human Retinoid X Receptor alpha (RXRa) (AID 2283012; active = hit-call score of the fitted dose curve at least 0.9, where 1 is the maximum). The essentials: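 Chimeric NR-GAL4 trans-activation in HepG2, 24 h treatment; reporter transcripts quantified by fluorescence on capillary electrophoresis, analysed for upward change from DMSO.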

For experiment [6], the target named is human Retinoid X Receptor beta (RXRb), RXRB (gene 6257) (UniProt P28702). The experiment is described as follows: ATG_RXRb_TRANS: Attagene TRANS-FACTORIAL HepG2 Assay for human Retinoid X Receptor beta (RXRb) (AID 2283013; active = hit-call score of the fitted dose curve at least 0.9, where 1 is the maximum). The essentials: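 After a 24 h incubation with test chemical, transfected HepG2 cells carrying NR-Gal4 fusions and GAL4-UAS reporter transcription units yield RNA whose reporter cDNA is FAM-labelled, HpaI-cut and sized by capillary electrophoresis; increases over DMSO are scored.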

Read-out in experiment [7]: Interleukin-1 alpha (IL1a), IL1A (gene 3552)
As to the kind of experiment: BSK_BE3C_IL1a: BioMAP Diversity Plus: BE3C Assay for Interleukin-1 alpha (IL1a) Biomarker Activity (AID 2283016). Conditions: primary human bronchial epithelial cells; actives raise or lower the signal. The essentials:
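Measured in human lung primary bronchial epithelial cells: IL-1a by ELISA at 24 h after dosing, with bidirectional fitting against DMSO.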

Read-out in experiment [8]: Monocyte Chemoattractant Protein-1 (MCP1), CCL2 (gene 6347)
As to the kind of experiment: BSK_3C_MCP1: BioMAP Diversity Plus: 3C Assay for Monocyte Chemoattractant Protein-1 (MCP1) Biomarker Activity (AID 2283017). Conditions: primary human endothelial cells (HUVEC); actives raise or lower the signal. The essentials:
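MCP-1 was measured by ELISA 24 h after dosing in primary HUVEC 3C cultures and fitted in both directions relative to DMSO; cytotoxicity was checked by SRB total-protein staining in parallel wells.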

Read-out in experiment [9]: Monocyte Chemoattractant Protein-1 (MCP1), CCL2 (gene 6347)
The experiment is described as follows: BSK_4H_MCP1: BioMAP Diversity Plus: 4H Assay for Monocyte Chemoattractant Protein-1 (MCP1) Biomarker Activity (AID 2283018). Conditions: primary human endothelial cells (HUVEC); actives raise or lower the signal. The essentials:
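Primary human umbilical vein endothelium is exposed to chemical for 24 h before MCP-1 is assayed by ELISA. Concentration-response fitted bidirectionally relative to DMSO.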

Read-out in experiment [10]: Human Leukocyte Antigen - DR isotype (HLADR), HLA-DRA (gene 3122)
As to the kind of experiment: BSK_3C_HLADR: BioMAP Diversity Plus: 3C Assay for Human Leukocyte Antigen - DR isotype (HLADR) Biomarker Activity (AID 2283019).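 Note: ELISA of cell-surface HLA-DR on HUVEC 24 h after dosing.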 Conditions: primary human endothelial cells (HUVEC); actives raise or lower the signal. The essentials: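 Bidirectional fitting against DMSO was applied to the HLA-DR ELISA signal from human umbilical vein endothelial cells, 24 h post-dose. Cytotoxicity came from parallel SRB total-protein staining; 3C proliferation was counted by SRB at 48 h.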

Read-out in experiment [11]: Interleukin-8 (IL8), CXCL8 (gene 3576)
As to the kind of experiment: BSK_3C_IL8: BioMAP Diversity Plus: 3C Assay for Interleukin-8 (IL8) Biomarker Activity (AID 2283020). Conditions: primary human endothelial cells (HUVEC); actives raise or lower the signal. The essentials: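 Using DMSO-treated wells as the baseline, bidirectional curve fitting was applied to ELISA-measured IL-8 from human umbilical vein endothelial cultures sampled 24 h after compound addition.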

Read-out in experiment [12]: Monokine induced gamma interferon (MIG), CXCL9 (gene 4283)
As to the kind of experiment: BSK_3C_MIG: BioMAP Diversity Plus: 3C Assay for Monokine induced gamma interferon (MIG) Biomarker Activity (AID 2283021). Conditions: primary human endothelial cells (HUVEC); actives raise or lower the signal. The essentials: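 ELISA-measured MIG in dosed HUVEC 3C cultures at 24 h, analysed by bidirectional fitting with DMSO defining baseline activity.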

Experiment [13] addresses human Peroxisome Proliferator-activated Receptor delta (PPARd), PPARD (gene 5467) (UniProt Q03181). As to the kind of experiment: ATG_PPARd_TRANS: Attagene TRANS-FACTORIAL HepG2 Assay for human Peroxisome Proliferator-activated Receptor delta (PPARd) (AID 2283002; active = hit-call score of the fitted dose curve at least 0.9, where 1 is the maximum). The essentials:
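Fluorescence from capillary electrophoresis of labelled RT-PCR reporter fragments gives the signal; DMSO sets baseline. Cells: HepG2 transiently carrying GAL4-UAS reporter units plus chimeric nuclear receptor-Gal4 proteins, exposed to chemicals for 24 h.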

In experiment [14] the target is Nuclear receptor subfamily 1 group I member 2 (Homo sapiens) (UniProt O75469). As to the kind of experiment: ATG_PXR_TRANS: Attagene TRANS-FACTORIAL HepG2 Assay for human Pregnane X Receptor (PXR) (AID 2283008; active = hit-call score of the fitted dose curve at least 0.9, where 1 is the maximum). The essentials:
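Trans-factorial format: exogenous NR-Gal4 fusion activity, not endogenous factor, in transfected human HepG2 liver cells. After 24 h dosing, RNA isolated, reverse-transcribed, amplified and resolved by capillary electrophoresis; induction scored versus DMSO.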

In experiment [15] the target is human RAR-related Orphan Receptor gamma (RORg), RORC (gene 6097) (UniProt P51449). The experiment is described as follows: ATG_RORg_TRANS: Attagene TRANS-FACTORIAL HepG2 Assay for human RAR-related Orphan Receptor gamma (RORg) (AID 2283011; active = hit-call score of the fitted dose curve at least 0.9, where 1 is the maximum). The essentials:
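Reporter transcripts from a transfected RORg-GAL4 chimera in HepG2 cells were quantified 24 h after dosing by RT-PCR, 6-FAM labelling, HpaI digestion and capillary electrophoresis; increases over DMSO baseline were fitted.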

Experiment [16] has as its target human Thyroid Receptor alpha (THRa1), THRA (gene 7067) (UniProt P10827). As to the kind of experiment: ATG_THRa1_TRANS: Attagene TRANS-FACTORIAL HepG2 Assay for human Thyroid Receptor alpha (THRa1) (AID 2283014; active = hit-call score of the fitted dose curve at least 0.9, where 1 is the maximum). The essentials: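 Transcripts from GAL4-UAS-driven reporters, measured after 24 h compound exposure by RT-PCR plus capillary electrophoresis of 6-FAM-labeled fragments, were fitted for gain of signal relative to DMSO. Cells: transiently transfected HepG2 expressing NR-Gal4 chimeras.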

Experiment [17] addresses human Retinoic Acid Receptor beta (RARb), RARB (gene 5915) (UniProt P10826). As to the kind of experiment: ATG_RARb_TRANS: Attagene TRANS-FACTORIAL HepG2 Assay for human Retinoic Acid Receptor beta (AID 2283004; active = hit-call score of the fitted dose curve at least 0.9, where 1 is the maximum). The essentials:
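Induction of reporter mRNA from a chimeric RARb-Gal4 construct was measured by RT-PCR, FAM labelling, HpaI digestion and capillary electrophoresis. Measurements followed 24 h compound treatment of transiently transfected human HepG2 liver cells, with DMSO as baseline.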

In experiment [18] the target is human Peroxisome Proliferator-activated Receptor alpha (PPARa), PPARA (gene 5465) (UniProt Q07869). The experiment is described as follows: ATG_PPARa_TRANS: Attagene TRANS-FACTORIAL HepG2 Assay for human Peroxisome Proliferator-activated Receptor alpha (PPARa) (AID 2283001; active = hit-call score of the fitted dose curve at least 0.9, where 1 is the maximum). The essentials: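 Transient HepG2 transfection, GAL4-UAS reporters, NR-Gal4 chimeras; 24 h compound exposure. Readout: reporter transcripts by RT-PCR, 6-FAM primer extension, HpaI digest, capillary electrophoresis. Positive direction vs DMSO baseline.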

Read-out in experiment [19]: E-selectin (Homo sapiens) (UniProt P16581)
As to the kind of experiment: BSK_3C_Eselectin: BioMAP Diversity Plus: 3C Assay for Eselectin Biomarker Activity (AID 2283015).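 Note: cell surface E-selectin protein quantified by ELISA 24 h after dosing.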 Conditions: primary human endothelial cells (HUVEC); actives raise or lower the signal. The essentials: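 E-selectin ELISA readout, fitted bidirectionally relative to DMSO, taken 24 h post-dosing in HUVEC cultures of the 3C system. Overt cytotoxicity tracked with sulforhodamine B staining of parallel wells.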

Inconclusive results are not listed. Activity calls are given as the source filed them. Rule for the calls, unless noted: active = hit-call score of the fitted dose curve at least 0.9, where 1 is the maximum; inactive = score below 0.9.

Nuclear receptor subfamily 1 group I member 2 (Homo sapiens), sequence (O75469 whole entry, looked up, the tested form may be a part): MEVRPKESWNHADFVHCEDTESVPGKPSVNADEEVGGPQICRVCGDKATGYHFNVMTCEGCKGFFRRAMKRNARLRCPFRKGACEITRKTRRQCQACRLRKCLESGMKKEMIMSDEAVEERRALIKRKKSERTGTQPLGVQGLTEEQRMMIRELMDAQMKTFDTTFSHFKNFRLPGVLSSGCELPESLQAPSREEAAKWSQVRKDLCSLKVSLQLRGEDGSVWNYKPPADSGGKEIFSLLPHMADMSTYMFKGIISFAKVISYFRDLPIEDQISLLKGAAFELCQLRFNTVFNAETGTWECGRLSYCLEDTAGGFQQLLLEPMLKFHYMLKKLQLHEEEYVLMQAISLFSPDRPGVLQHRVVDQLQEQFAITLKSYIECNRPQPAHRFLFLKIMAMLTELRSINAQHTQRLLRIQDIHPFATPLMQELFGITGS
human RAR-related Orphan Receptor gamma (RORg), RORC (gene 6097), sequence (P51449 whole entry, looked up, the tested form may be a part): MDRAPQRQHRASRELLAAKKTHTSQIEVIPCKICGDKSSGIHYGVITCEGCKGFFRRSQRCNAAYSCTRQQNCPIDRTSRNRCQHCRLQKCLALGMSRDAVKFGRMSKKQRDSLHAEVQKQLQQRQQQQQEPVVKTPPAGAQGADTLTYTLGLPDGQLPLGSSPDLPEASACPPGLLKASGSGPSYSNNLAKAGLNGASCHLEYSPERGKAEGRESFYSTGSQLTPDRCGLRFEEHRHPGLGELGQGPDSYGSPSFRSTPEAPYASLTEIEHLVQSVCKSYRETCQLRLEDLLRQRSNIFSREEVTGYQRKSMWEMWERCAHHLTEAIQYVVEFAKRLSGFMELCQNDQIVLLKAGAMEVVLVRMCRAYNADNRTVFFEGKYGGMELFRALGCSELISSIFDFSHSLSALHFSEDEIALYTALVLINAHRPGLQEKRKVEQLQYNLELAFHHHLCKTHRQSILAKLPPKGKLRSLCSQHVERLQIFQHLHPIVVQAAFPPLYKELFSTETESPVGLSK
human Thyroid Receptor alpha (THRa1), THRA (gene 7067), sequence (P10827 whole entry, looked up, the tested form may be a part): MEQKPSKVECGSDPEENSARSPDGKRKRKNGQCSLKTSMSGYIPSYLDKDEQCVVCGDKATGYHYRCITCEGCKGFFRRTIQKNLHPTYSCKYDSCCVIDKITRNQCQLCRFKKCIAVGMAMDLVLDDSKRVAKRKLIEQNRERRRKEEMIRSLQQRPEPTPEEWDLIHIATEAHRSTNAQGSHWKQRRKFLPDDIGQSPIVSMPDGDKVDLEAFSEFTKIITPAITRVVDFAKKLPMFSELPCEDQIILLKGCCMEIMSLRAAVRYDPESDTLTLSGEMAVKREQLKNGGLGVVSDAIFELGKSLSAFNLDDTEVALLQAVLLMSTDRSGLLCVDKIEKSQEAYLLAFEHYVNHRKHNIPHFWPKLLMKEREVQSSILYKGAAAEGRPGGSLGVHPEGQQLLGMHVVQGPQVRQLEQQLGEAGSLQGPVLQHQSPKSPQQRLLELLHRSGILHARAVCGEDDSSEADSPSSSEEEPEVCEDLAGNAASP
human Retinoid X Receptor beta (RXRb), RXRB (gene 6257), sequence (P28702 whole entry, looked up, the tested form may be a part): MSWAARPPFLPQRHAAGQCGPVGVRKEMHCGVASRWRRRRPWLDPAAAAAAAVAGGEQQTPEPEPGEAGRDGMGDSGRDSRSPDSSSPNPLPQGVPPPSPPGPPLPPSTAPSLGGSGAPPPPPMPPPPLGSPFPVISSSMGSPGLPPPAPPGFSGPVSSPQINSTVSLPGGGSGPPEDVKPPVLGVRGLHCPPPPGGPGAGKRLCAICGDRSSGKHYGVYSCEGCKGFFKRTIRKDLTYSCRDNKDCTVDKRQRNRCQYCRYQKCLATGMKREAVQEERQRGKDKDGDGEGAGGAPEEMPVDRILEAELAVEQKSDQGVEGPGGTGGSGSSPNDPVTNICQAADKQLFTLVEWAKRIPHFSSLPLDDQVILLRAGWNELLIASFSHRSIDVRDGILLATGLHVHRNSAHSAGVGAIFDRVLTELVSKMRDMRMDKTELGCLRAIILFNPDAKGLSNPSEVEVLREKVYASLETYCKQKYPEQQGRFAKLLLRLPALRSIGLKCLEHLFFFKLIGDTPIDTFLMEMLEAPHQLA
human Peroxisome Proliferator-activated Receptor delta (PPARd), PPARD (gene 5467), sequence (Q03181 whole entry, looked up, the tested form may be a part): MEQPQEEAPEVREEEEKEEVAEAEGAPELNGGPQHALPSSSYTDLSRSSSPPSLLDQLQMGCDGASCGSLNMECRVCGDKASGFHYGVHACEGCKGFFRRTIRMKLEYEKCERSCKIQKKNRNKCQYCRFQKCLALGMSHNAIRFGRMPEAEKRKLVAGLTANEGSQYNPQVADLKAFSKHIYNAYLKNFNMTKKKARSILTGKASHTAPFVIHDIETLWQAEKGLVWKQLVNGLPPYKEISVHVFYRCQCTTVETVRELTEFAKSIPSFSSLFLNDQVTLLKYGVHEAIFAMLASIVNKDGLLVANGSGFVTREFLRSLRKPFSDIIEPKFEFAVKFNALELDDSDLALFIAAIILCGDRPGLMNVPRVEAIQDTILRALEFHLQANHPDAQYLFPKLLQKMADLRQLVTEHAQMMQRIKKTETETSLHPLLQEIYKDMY
Retinoic acid receptor RXR-alpha (Homo sapiens), sequence (P19793 whole entry, looked up, the tested form may be a part): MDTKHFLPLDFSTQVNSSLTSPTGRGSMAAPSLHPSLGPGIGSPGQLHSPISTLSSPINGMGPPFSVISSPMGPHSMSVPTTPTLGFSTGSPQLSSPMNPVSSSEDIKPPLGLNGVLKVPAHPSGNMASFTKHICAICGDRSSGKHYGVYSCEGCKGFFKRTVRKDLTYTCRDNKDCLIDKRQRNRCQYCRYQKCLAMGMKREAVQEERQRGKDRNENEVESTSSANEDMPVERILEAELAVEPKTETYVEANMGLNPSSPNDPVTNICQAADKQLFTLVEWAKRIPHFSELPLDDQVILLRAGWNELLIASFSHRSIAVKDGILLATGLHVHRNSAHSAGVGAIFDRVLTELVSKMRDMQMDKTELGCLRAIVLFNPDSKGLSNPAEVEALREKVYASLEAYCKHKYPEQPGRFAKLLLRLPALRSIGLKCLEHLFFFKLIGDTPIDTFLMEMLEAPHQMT
Peroxisome proliferator-activated receptor gamma (Homo sapiens), sequence (P37231 whole entry, looked up): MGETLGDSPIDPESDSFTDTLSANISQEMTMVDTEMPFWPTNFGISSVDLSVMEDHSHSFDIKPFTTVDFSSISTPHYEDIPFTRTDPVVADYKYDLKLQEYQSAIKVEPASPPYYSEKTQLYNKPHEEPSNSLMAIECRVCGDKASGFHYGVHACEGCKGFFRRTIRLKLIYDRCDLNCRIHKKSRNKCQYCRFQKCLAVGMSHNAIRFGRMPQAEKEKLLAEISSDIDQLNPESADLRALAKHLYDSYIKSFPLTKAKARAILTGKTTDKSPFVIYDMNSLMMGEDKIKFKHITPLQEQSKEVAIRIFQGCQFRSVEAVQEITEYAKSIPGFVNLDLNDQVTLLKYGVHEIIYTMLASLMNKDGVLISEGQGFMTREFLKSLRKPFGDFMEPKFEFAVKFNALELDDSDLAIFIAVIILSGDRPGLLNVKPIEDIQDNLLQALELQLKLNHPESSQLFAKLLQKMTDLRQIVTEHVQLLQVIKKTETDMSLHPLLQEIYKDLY
human Peroxisome Proliferator-activated Receptor alpha (PPARa), PPARA (gene 5465), sequence (Q07869 whole entry, looked up, the tested form may be a part): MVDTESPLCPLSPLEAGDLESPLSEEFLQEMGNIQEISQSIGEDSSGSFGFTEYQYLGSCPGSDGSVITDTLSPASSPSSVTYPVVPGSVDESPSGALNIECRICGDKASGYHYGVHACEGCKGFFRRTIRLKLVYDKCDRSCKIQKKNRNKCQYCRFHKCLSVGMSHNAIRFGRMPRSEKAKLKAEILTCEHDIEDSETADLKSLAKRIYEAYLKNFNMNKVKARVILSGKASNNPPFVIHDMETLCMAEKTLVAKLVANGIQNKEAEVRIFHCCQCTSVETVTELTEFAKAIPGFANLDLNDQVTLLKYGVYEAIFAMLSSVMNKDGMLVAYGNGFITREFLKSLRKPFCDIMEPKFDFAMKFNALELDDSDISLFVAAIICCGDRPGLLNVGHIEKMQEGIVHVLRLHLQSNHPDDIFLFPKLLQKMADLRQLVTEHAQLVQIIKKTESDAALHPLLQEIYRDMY
human Retinoic Acid Receptor beta (RARb), RARB (gene 5915), sequence (P10826 whole entry, looked up, the tested form may be a part): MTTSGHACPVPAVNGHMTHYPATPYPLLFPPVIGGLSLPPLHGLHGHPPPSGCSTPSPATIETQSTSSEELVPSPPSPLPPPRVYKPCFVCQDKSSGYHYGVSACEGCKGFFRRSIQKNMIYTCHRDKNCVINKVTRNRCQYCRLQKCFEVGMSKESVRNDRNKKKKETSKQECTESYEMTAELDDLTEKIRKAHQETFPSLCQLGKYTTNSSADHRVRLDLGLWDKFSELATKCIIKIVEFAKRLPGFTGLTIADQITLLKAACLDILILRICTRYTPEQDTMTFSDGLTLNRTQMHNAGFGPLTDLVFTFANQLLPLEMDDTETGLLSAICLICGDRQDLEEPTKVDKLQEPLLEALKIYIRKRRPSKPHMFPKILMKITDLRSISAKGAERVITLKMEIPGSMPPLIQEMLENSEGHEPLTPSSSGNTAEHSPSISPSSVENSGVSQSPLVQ
E-selectin (Homo sapiens), sequence (P16581 whole entry, looked up): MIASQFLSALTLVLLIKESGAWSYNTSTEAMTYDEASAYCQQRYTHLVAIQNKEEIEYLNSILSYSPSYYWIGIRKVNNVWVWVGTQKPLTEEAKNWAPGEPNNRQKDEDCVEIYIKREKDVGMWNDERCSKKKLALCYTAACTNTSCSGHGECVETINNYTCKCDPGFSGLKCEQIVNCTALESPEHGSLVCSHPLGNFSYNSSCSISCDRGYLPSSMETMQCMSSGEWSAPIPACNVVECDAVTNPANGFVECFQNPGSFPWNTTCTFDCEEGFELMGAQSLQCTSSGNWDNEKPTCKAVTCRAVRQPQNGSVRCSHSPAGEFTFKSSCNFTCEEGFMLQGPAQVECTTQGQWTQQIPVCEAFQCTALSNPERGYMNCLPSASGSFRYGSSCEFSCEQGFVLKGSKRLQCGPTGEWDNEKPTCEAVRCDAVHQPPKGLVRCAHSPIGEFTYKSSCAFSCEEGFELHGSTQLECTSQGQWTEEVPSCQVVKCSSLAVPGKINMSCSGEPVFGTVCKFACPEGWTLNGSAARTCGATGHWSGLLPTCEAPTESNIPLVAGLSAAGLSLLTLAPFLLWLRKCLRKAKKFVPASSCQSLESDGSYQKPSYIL

Regarding `CN(C)c1nc(=O)n(C2CCCCC2)c(=O)n1C`, the outcome in experiment [1], in [2], in experiment [3], in experiment [4], in experiment [5] and in [6] was inactive. Moreover, the outcome in [7], in experiment [8], in experiment [9], in [10], in [11] and in [12] was inactive.
As a reminder, the AC50 is the midpoint of the concentration-response curve, whichever way the signal moves. With `C[C@]12CCC(=O)C=C1CC[C@@H]1[C@@H]2CC[C@@]2(C)[C@H]1CC[C@]2(C)O`, the result in experiment [1], in experiment [13], in experiment [2], in [4], in experiment [14] and in experiment [15] was inactive. The compound was classed as inactive in experiment [5], in experiment [6], in [16], in [7], in [9] and in [11]. The result in experiment [12] was inactive. In addition, the AC50 in experiment [3] was 28.8 µM (active).
For `CCCN(CCC)N=O`, the outcome in [1], in experiment [2], in experiment [3], in experiment [15], in experiment [7] and in experiment [8] was inactive. Also, the outcome in experiment [9], in [11] and in experiment [12] was inactive.
With `Cc1cccc([N+](=O)[O-])c1`, the outcome in experiment [1], in experiment [2], in experiment [17], in experiment [3], in experiment [6] and in experiment [7] was inactive. The outcome in experiment [9], in [10], in experiment [11] and in experiment [12] was inactive.
As to `Clc1ccc(C(Cl)(Cl)Cl)cc1`, the outcome in experiment [1], in experiment [18], in experiment [2], in experiment [3], in experiment [4] and in experiment [14] was inactive. Besides, the result in experiment [5], in experiment [6], in experiment [16], in experiment [19], in [7] and in [8] was inactive. The outcome in [9], in experiment [11] and in experiment [12] was inactive.
Take `Cc1ccccc1[N+](=O)[O-]`: the result in experiment [1], in experiment [18], in experiment [2], in experiment [3], in experiment [7] and in [9] was inactive. The outcome in experiment [11] and in experiment [12] was inactive.
